Assay results as given in PubChem BioAssay (EPA / NIEHS).
Results filed as inconclusive are left out. Calls of active or inactive are those of the source. Rule for the calls: active = hit-call score of the fitted dose curve at least 0.9, where 1 is the maximum; inconclusive = response in the unintended direction; inactive = score below 0.9.

Read-out: ABC Transporter (ABCB11), ABCB11 (gene 8647)
Test: CLD_ABCB11_6hr: CellzDirect (CLD) Gene Expression Assay for ABC Transporter (ABCB11) at 6 hours (AID 2283675);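 note: hits raise ABCB11 mRNA level so AC50 marks induction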
Procedure: CLD_6hr is a cell-based, multiplexed-readout assay that uses hepatocyte, a human liver primary cell, with measurements taken at 6 hours after chemical dosing in a 96-well plate.CLD_ABCB11_6hr is one of 16 assay component(s) measured or calculated from the CLD_6hr assay. It is designed to make measurements of mRNA induction, a form of inducible reporter, as detected with chemiluminescence signals by Quantitative Nuclease Protection Assay (qNPA) technology.Data from the assay component CLD_ABCB11_6hr was analyzed at the endpoint, CLD_ABCB11_6hr, in the positive analysis fitting direction relative to DMSO as the negative control and baseline of activity. Using a type of inducible reporter, gain-of-signal activity can be used to understand changes in the reporter gene as they relate to the gene ABCB11. Furthermore, this assay endpoint can be referred to as a primary readout. To generalize the intended target to other relatable targets, this assay endpoint is annotated to the transporter intended target family, where subfamily is ABC transporter.
Human hepatocyte cultures were treated daily for two consecutive days with fresh dosing solutions containing appropriate concentrations of the 320 ToxCast chemicals (chemical identities were blinded to CellzDirect and other ToxCast collaborators), vehicle control (0.2% DMSO), and positive control inducers as summarized in Table 1. Due to the large number of treatment groups and chemicals examined, the ToxCast chemicals were divided into two groups (spanning two independent cultures of hepatocytes from separate donor preparations (Hu778: ToxCast plates 1 and 2; Hu776: ToxCast plates 3 and 4). Each preparation of human hepatocyte cultures was treated with respective vehicle control, medium only control, set of six positive controls/reference chemicals for the five hepatic receptor pathways, and a subset of eight of the ToxCast chemicals (indoxacarb, pyrithiobac-sodium, norflurazon, cyhalofop-butyl, methomyl, thiram, acetochlor, and propiconazole). These replicate data, coupled with internal replicates designed within the blinded ToxCast chemical library, provided additional data to evaluate interindividual differences between hepatocyte preparations and their potential impact on chemical profiles.Cell morphology and integrity were evaluated using phase-contrast microscopy as an indicator of hepatocyte cell health (Tyson & Green, 1987). Cultures for each treatment group (i.e., media, vehicle [0.2% DMSO], positive control inducers [multiple concentrations], and the ToxCast chemicals [multiple concentrations]) were observed and cell morphology was assessed relative to vehicle control cultures at each harvest time point (0, 6, 24, or 48 h). […] Images were evaluated at the conclusion of the study to assess changes in cell integrity and account for the effects of chemical exposure on uncharacteristic changes in concentration-dependent gene expression profiles. The results from these determinations of apparent cytotoxicity were annotated (yes/no) alongside the corresponding qNPA data for reference.At the conclusion of each treatment period, hepatocyte cultures (96-well) were washed with 1 volume of HBSS, lysed by addition of 25 ul ArrayPlate lysis buffer (HTG, Tucson, AZ), and 70 ul/well of Denaturation Oil, denatured by incubation at 95C for 10 min, and frozen at approximately -70C until analysis by nuclease protection assay (qNPA) (Roberts et al., 2007). For qNPA analysis, cell lysates were thawed at 50C for approximately 30 min, qNPA probes were added, and samples were incubated at 95C for 10 min to begin the detection process by denaturing the target RNA, dissociating the duplexes and secondary structure hybridization. At the conclusion of the hybridization period, S1 nuclease reagent was added to each sample to digest all nonprotected nucleotides at 50C for 60-90 min. […]

| SMILES | outcome |
| --- | --- |
| CC1(C)CCC(=Cc2ccc(Cl)cc2)C1(O)Cn1cncn1 (stereo not given) | inactive |
| CCOc1nc(F)cc2nc(S(=O)(=O)Nc3c(Cl)cccc3Cl)nn12 | inactive |
| CC(C)=CC1C(C(=O)OCc2coc(Cc3ccccc3)c2)C1(C)C (stereo not given) | inactive |
| O=C(Nc1ccccc1-c1ccc(Cl)cc1)c1cccnc1Cl | inactive |
| COP(=O)(OC)O/C(C)=C/C(=O)N(C)C | inactive |
| CSC(=O)c1c(C(F)F)nc(C(F)(F)F)c(C(=O)SC)c1CC(C)C | inactive |
| Nc1c(Cl)c(Cl)nc(C(=O)O)c1Cl | inactive |
| COc1cc(Cl)c(OC)cc1Cl | inactive |
| N#Cc1c(Cl)cccc1Cl | inactive |
| CC(C)(C)C(=O)C(Oc1ccc(Cl)cc1)n1cncn1 (stereo not given) | inactive |
| Clc1cccc(C(Cl)(Cl)Cl)n1 | inactive |
| CCCC(=NOCC)C1=C(O)CC(CC(C)SCC)CC1=O (stereo not given) | inactive |
| O=P(O)(O)CCCl | inactive |
| COC(=O)NS(=O)(=O)c1ccc(N)cc1 | inactive |
| CNC(=O)Oc1cccc2ccccc12 | inactive |
| COCC(C)N(C(=O)CCl)c1c(C)csc1C (stereo not given) | inactive |
| COc1ccc(-c2ccccc2)cc1NNC(=O)OC(C)C | inactive |
| Nc1c(Cl)c(F)nc(OCC(=O)O)c1Cl | inactive |
| COCc1cnc(C2=NC(C)(C(C)C)C(=O)N2)c(C(=O)O)c1 (stereo not given) | inactive |
| CC(C)N1C(=O)N(c2ccccc2)CSC1=NC(C)(C)C | inactive |

| SMILES | outcome |
| --- | --- |
| COC(=O)N(C(=O)N1CO[C@@]2(C(=O)OC)Cc3cc(Cl)ccc3C2=N1)c1ccc(OC(F)(F)F)cc1 | inactive |
| O=C1C2CC=CCC2C(=O)N1SC(Cl)(Cl)Cl (stereo not given) | inactive |
| OC(c1ccc(Cl)cc1)(c1ccc(Cl)cc1)C(Cl)(Cl)Cl | inactive |
| O=c1n(Cl)c(=O)n(Cl)c(=O)n1Cl | inactive |
| CCOc1cc(C(C)(C)C)ccc1C1COC(c2c(F)cccc2F)=N1 (stereo not given) | inactive |
| COP(=S)(OC)Oc1ccc([N+](=O)[O-])c(C)c1 | inactive |
| CCOP(=S)(OCC)Oc1nc(Cl)n(C(C)C)n1 | inactive |
| CCOc1nc(C(Cl)(Cl)Cl)ns1 | inactive |
| CC(C)N1C(=O)c2ccccc2NS1(=O)=O | inactive |
| O=C(O)c1c(Cl)ccc2cc(Cl)cnc12 | inactive |
| CCOP(=O)(OCC)Oc1nc(Cl)c(Cl)cc1Cl | inactive |
| CC1(C)CON(Cc2ccccc2Cl)C1=O | inactive |
| C=CCOC(=O)C(C)(C)OC(=O)c1cc(-n2c(=O)cc(C(F)(F)F)n(C)c2=O)ccc1Cl | inactive |
| Cc1nc(N(C)C)nc(OC(=O)N(C)C)c1C | inactive |
| Clc1nc(Cl)nc(Nc2ccccc2Cl)n1 | inactive |
| CS(=O)(=O)c1cc(C(F)(F)F)ccc1C(=O)c1cnoc1C1CC1 | inactive |
| CN=C=S | inactive |
| COP(=S)(OC)SCn1nnc2ccccc2c1=O | inactive |
| CS(=O)(=O)c1ccc(C(=O)C2C(=O)CCCC2=O)c([N+](=O)[O-])c1 | inactive |
| CCNP(=S)(OC)O/C(C)=C/C(=O)OC(C)C (stereo not given) | inactive |
